The source of these data is PubChem BioAssay AID527 (NMMLSC, 2006).

Hit rate of the full screen: of about 24,000 compounds, about 65 (0.3%) were called active.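 The calls were made as follows: active = share of bacteria positive for the green fluorescent reporter and its mean brightness both inhibited by 50% or more; inactive = the rest, inconclusive results apart.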 The list comes from a sample in which actives are over-represented; it also holds similar structures and randomly drawn compounds.

The experiment is described as follows: blockers of AIP-driven agr signalling in S. aureus – RNAIII-GFP reporter, flow cytometry, primary screen (AID 527).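 Also: 0% = AIP-stimulated control and 100% = unstimulated bacteria without AIP.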 The following applies: S. aureus RN6390 RNAIII-GFP reporter, AIP-induced, flow cytometry 3 h, at 2 µM, stronger effect = higher value.
Setting [1] is: measured here: inhibition of GFP MFI.

As usually defined, the inhibition is the drop in the measured response relative to a control, in per cent. With `O=C(CC(NS(=O)(=O)c1ccc(Cl)cc1)c1ccco1)NC1CCCC1` (centres undefined), the inhibition was 7.7% (inactive). For the same compound, the inhibition under setting [1] amounted to 13.1%.

Turning to `Cn1c(C(=O)NCCN2CCc3ccccc3C2)cc2c(=O)[nH]c3ccccc3c21`, the inhibition was -1.3% (inactive). Also, the inhibition under setting [1] was -0.4%.

Take `CCOc1ccc(NCCC(=O)c2ccc3c(c2)OCO3)cc1`: the inhibition was -0.1% (inactive). Under setting [1], the inhibition is 10.4%.

As for `CNC(=O)NCCN1CCCC1=O`, the inhibition is 7.2% (inactive). Also, the inhibition under setting [1] came out at 22.5%.

Consider `Cc1onc(-c2ccccc2)c1C(=O)N1CCOCC1`, for which the inhibition is 0% (inactive). Besides, under setting [1], the inhibition turned out to be 3.7%.

`CCC1=C(C(=O)OC)C(c2cc(OC)ccc2OC)C(C#N)=C(N)O1` (centres undefined): the inhibition was -0.3% (inactive). Also, the inhibition under setting [1] stood at 1.1%.

With `CN(C)/C=C1\C=C(c2ccccc2)OC1=O`, the inhibition is 0.4% (inactive). The inhibition under setting [1] was 1.9%.

Turning to `CC(C)OCCCNC(=O)CNC(=O)c1cccs1`, the inhibition was -1.5% (inactive). Besides, the inhibition under setting [1] worked out at -15.3%.

With `O=C(CCOc1ccccc1)NCc1ccccc1`, the inhibition was 1.7% (inactive). Under setting [1], the inhibition is 8.4%.

As for `Cc1ccc(C)c(N2CCN(C(=O)CCc3nc4ccccc4[nH]3)CC2)c1`, the inhibition was 5.3% (inactive). Also, under setting [1], the inhibition is 36.1%.

For the compound `COC(=O)c1cc(C(=O)OC)cc(N2C(=O)CC(N3CCN(c4ccccc4)CC3)C2=O)c1` (centres undefined), the inhibition was 5.6% (inactive). Also, the inhibition under setting [1] was found to be 38.5%.

As for `CC1CCCCC1NC(=O)CCS(=O)(=O)c1cccc2nonc12` (centres undefined), the inhibition was 4% (inactive). Also, under setting [1], the inhibition was 22.1%.

For `CCOc1ccc(-c2cn(S(=O)(=O)c3cccc4nsnc34)nc2N)cc1`, the inhibition was 2.7% (inactive). For the same compound, the inhibition under setting [1] was 26.8%.

As to `CCOC(=O)N1CCN(CC(=O)c2c(C)[nH]c3ccccc23)CC1`, the inhibition is -0.6% (inactive). Under setting [1], the inhibition is 7.3%.

As to `COc1ccc(C2/C(=C(/O)c3ccc(OC(C)C)cc3)C(=O)C(=O)N2CCCN2CCOCC2)cc1` (centres undefined), the inhibition was 7.5% (inactive). Also, the inhibition under setting [1] was determined as 17.8%.

Turning to `Cc1cccc(C(=O)OCC(=O)Nc2sc3c(c2C#N)CCC3)c1`, the inhibition was 0% (inactive). For the same compound, the inhibition under setting [1] is -2%.

Consider `Cc1cccc(C2c3c(n(C)c(=O)n(C)c3=O)N=C3c4ccccc4C(=O)C32)c1` (centres undefined), for which the inhibition was 1.5% (inactive). Moreover, under setting [1], the inhibition was 20.3%.

In the case of `COc1cccc(N2C(=O)C3CCCN3C2c2ccc(F)cc2)c1` (centres undefined), the inhibition was -4.7% (inactive). The inhibition under setting [1] is -8.4%.

Regarding `O=C(CSc1nc2ccccc2o1)N1CCN(c2ccc(Cl)cc2)CC1`, the inhibition was 0.5% (inactive). Under setting [1], the inhibition stood at 5.2%.

`COc1ccccc1-c1cc(C(=O)NCCCn2ccnc2)no1`: the inhibition was 0.6% (inactive). Further, the inhibition under setting [1] is 11.9%.

Take `O=C(CCn1c(=O)[nH]c2ccccc2c1=O)NCCCN1CCN(c2cccc(Cl)c2)CC1`: the inhibition is -4.8% (inactive). Besides, the inhibition under setting [1] was -25.8%.

On to `CS(=O)(=O)N(Cc1nc2sc3c(c2c(=O)[nH]1)CCCC3)C1CCCCC1`, for which the inhibition was 0.3% (inactive). Besides, the inhibition under setting [1] is -0.2%.

Consider `COc1cccc(OC)c1OCCN1CCN(C(=O)c2ccco2)CC1`, for which the inhibition is -1% (inactive). Also, the inhibition under setting [1] came to 4.2%.

`CCCCN=C(N)/C(C(=O)OCC)=C(\O)c1ccc(OC)cc1`: the inhibition was 0.5% (inactive). Also, the inhibition under setting [1] was found to be 11.9%.

`COc1ccc(NC(=O)c2c(SC)nsc2SC)cc1`: the inhibition was 67.4% (active). The inhibition under setting [1] was 74.3%.

`CC(=O)Oc1cc2c(C(=O)NCCN3CCOCC3)c(C)oc2c2ccccc12`: the inhibition was -5.9% (inactive). In addition, under setting [1], the inhibition came to -9.9%.

As for `COc1ccc(N2CCN(CCNC(=O)c3nnc(Cc4c(F)cccc4Cl)o3)CC2)cc1`, the inhibition is -1.4% (inactive). The inhibition under setting [1] was -14%.

Take `COc1cccc(C(CC(=O)NCCN2CCOCC2)NS(=O)(=O)c2ccc(C)cc2)c1OC` (centres undefined): the inhibition was -5% (inactive). The inhibition under setting [1] was -11.5%.

`CCOc1ccccc1-n1c(SCC(=O)NCc2ccco2)nnc1-c1ccncc1`: the inhibition is -4.3% (inactive). Moreover, the inhibition under setting [1] turned out to be -22.1%.

On to `Cc1ccc(NC2=NC(c3ccccc3)n3c(nc(C)cc3=O)N2)cc1` (centres undefined), for which the inhibition was -2.1% (inactive). In addition, under setting [1], the inhibition stood at -6.2%.

Consider `CCOC(=O)Cn1c(=O)oc2cc(S(=O)(=O)N(C)Cc3ccco3)ccc21`, for which the inhibition was -6.4% (inactive). The inhibition under setting [1] is -10.2%.

Consider `CSc1ccc(NC(=O)N2CC(C)OC(C)C2)cc1` (centres undefined), for which the inhibition is 0% (inactive). Moreover, the inhibition under setting [1] amounted to 1.1%.

For `COc1cc(C2C(C#N)=C(N)Oc3n[nH]c(-c4ccccn4)c32)cc(OC)c1OC` (centres undefined), the inhibition was -3.4% (inactive). Also, under setting [1], the inhibition is 8.1%.

`CCOc1ccc(S(=O)(=O)n2ccnc2)c2ccccc12`: the inhibition is 3.6% (inactive). Moreover, the inhibition under setting [1] was 12.2%.

Take `c1ccc(-c2cn3cccnc3n2)cc1`: the inhibition was -2.7% (inactive). In addition, under setting [1], the inhibition was -34.3%.

With `O=C(Cn1nc(Cc2cccnc2)c2ccccc2c1=O)NCC1COc2ccccc2O1` (centres undefined), the inhibition was 5.9% (inactive). In addition, the inhibition under setting [1] was 12.1%.

With `CC(=O)C1C(c2cccc(Oc3ccccc3)c2)NC(=O)NC1(O)C(F)(F)F` (centres undefined), the inhibition was 18.4% (inactive). Under setting [1], the inhibition came to 32%.

As to `COc1ccc(OC)c(NC(=O)CCN2CCC(C)CC2)c1`, the inhibition was -0.7% (inactive). In addition, the inhibition under setting [1] is -21.9%.

Consider `Cc1nn(-c2ccccc2)c2c1C(=O)NC(=O)C(C)(C)C2`, for which the inhibition is 4.5% (inactive). For the same compound, under setting [1], the inhibition was 27.5%.

As for `CN1CCN(S(=O)(=O)c2ccc3[nH]cc(C(=O)O)c(=O)c3c2)CC1`, the inhibition is -2.2% (inactive). The inhibition under setting [1] was -22.7%.

Consider `O=C(CN1CCN(C(=O)c2ccco2)CC1)Nc1ccc2c(c1)OCO2`, for which the inhibition is 0.1% (inactive). For the same compound, the inhibition under setting [1] is 18.6%.

Take `O=S1(=O)CC(NCc2ccccc2)C(Nc2ccc(Cl)cc2)C1` (centres undefined): the inhibition is -7% (inactive). For the same compound, the inhibition under setting [1] is -45.9%.
